In paper PMC5540273 (PLoS ONE, 2017):
Like-named read-outs stand apart in the source and are kept apart here.

Tests used:
[1] = tested on: WNK1; settings: concentration: 1 μM, replicates: in singlicate; n = 1
[2] = tested on: WNK2; settings: concentration: 1 μM, replicates: in singlicate; n = 1
[3] = tested on: WNK3; settings: concentration: 1 μM, replicates: in singlicate; n = 1
[4] = tested on: WNK4; settings: concentration: 1 μM, replicates: in singlicate; n = 1
[5] = tested on: T1, YANK1; settings: concentration: 1 μM, replicates: in singlicate; n = 1
T1 construct: gene STK32A

[6] = tested on: T2, YANK2; settings: concentration: 1 μM, replicates: in singlicate; n = 1
T2 construct: gene STK32B

[7] = tested on: T3, YANK3; settings: concentration: 1 μM, replicates: in singlicate; n = 1
T3 construct: gene STK32C

[8] = tested on: T4, YES; settings: concentration: 1 μM, replicates: in singlicate; n = 1
T4 construct: gene YES1

[9] = tested on: T5, YSK1; settings: concentration: 1 μM, replicates: in singlicate; n = 1
T5 construct: gene STK25

[10] = tested on: T6, YSK4; settings: concentration: 1 μM, replicates: in singlicate; n = 1
T6 construct: gene MAP3K19

[11] = tested on: ZAK; settings: concentration: 1 μM, replicates: in singlicate; n = 1
[12] = tested on: ZAP70; settings: concentration: 1 μM, replicates: in singlicate; n = 1
[13] = tested on: T7, p38-alpha; settings: n = 1
T7 construct: gene MAPK14

[14] = tested on: T8, p38-beta; settings: concentration: 1 μM, replicates: in singlicate; n = 1
T8 construct: gene MAPK11

[15] = tested on: p38-delta; settings: concentration: 1 μM, replicates: in singlicate; n = 1
[16] = tested on: T9, p38-gamma; settings: concentration: 1 μM, replicates: in singlicate; n = 1
T9 construct: gene MAPK12

[17] = concentration: 1 μM, replicates: in singlicate
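Note: KINOMEscan kinase panel screen.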

| SMILES | %Inh [1] | %Inh [2] | %Inh [3] | %Inh [4] | %Inh [5] | %Inh [6] | %Inh [7] | %Inh [8] | %Inh [9] | %Inh [10] | %Inh [11] | %Inh [12] | %Inh [13, 17] | %Inh [14] | %Inh [15] | %Inh [16] | %Inh ([13]; 1 µM) |
| --- | --- | --- | --- | --- | --- | --- | --- | --- | --- | --- | --- | --- | --- | --- | --- | --- | --- |
| Cc1cccc(NC(=O)Nc2ccc(Oc3ncnc4ccn(C)c34)cc2)c1 | 0% | 0% | 0% | 0% | 0% | 0% | 31% | 0% | 0% | 97.1% | 0% | 0% | 0% | 0% | 0% | 0% |  |
| Cc1ccc(S(=O)(=O)Nc2ccc(Nc3nccc(Nc4cccc5[nH]ncc45)n3)cc2)cc1 [GSK581271] | 4% | 0% | 26% | 16% | 0% | 0% | 3% | 30% | 13% | 67% | 13% | 0% | 0% | 0% | 46% | 0% |  |
| COc1ccc(-c2coc3ccc(-c4nnc(SCc5ccc(OC)c(C(F)(F)F)c5)o4)cc23)cc1 | 0% | 31% | 0% | 4% | 10% | 0% | 0% | 12% | 0% | 20% | 0% | 0% | 0% | 6% | 6% | 16% |  |
| CC(=O)N1CCN(c2ccc(Nc3nccc(-c4sc(C(C)C)nc4-c4cccc(NS(=O)(=O)c5cccc(Cl)c5)c4)n3)cn2)CC1 [GSK1660437] | 2% | 11% | 0% | 0% | 3% | 77% | 0% | 92.4% | 0% | 9% | 96.7% | 0% | 32% | 0% | 0% | 11% |  |
| Oc1cc(Nc2ccnc3cc(I)ccc23)ccc1F [GW552771] | 1% | 4% | 34% | 35% | 10% | 22% | 31% | 26% | 0% | 79% | 73% | 0% | 4% | 0% | 27% | 0% |  |
| Cl.Cl.NCC(NCc1ccc(-c2ccnc3[nH]ccc23)s1)c1ccccc1 (stereo not drawn) [GSK1321565] | 0% | 11% | 26% | 0% | 0% | 0% | 0% | 0% | 0% | 99.3% | 15% | 0% | 27% | 0% | 3% | 0% |  |
| O=C(Nc1cccc(Oc2ccc3nc(NC(=O)C4CC4)cn3n2)c1)c1ccccc1C(F)(F)F | 0% | 0% | 0% | 13% | 0% | 0% | 0% | 50% | 9% | 70% | 25% | 0% | 9% | 15% | 17% | 42% |  |
| CC(=O)Nc1nc2cnc(Nc3cc(NC(=O)c4cccc(C5(C#N)CC5)c4Cl)ccc3C)nc2s1 | 0% | 0% | 0% | 0% | 0% | 12% | 25% | 82% | 0% | 0% | 17% | 0% | 86% | 19% | 17% | 0% |  |
| Cc1ccc(C(=O)Nc2ccc(Nc3ccnc4cc(-c5nccs5)ccc34)cc2O)cc1.Cl [GW494702] | 6% | 41% | 38% | 39% | 9% | 0% | 11% | 33% | 0% | 30% | 63% | 33% | 0% | 0% | 21% | 19% |  |
| C[C@@H]1CC[C@@H](C(=O)Nc2ccccc2)CN1c1cc(-c2ccc3c(N)n[nH]c3c2)nc(N)n1 [GSK2286062] | 0% | 0% | 33% | 0% | 15% | 0% | 17% | 0% | 21% | 29% | 0% | 0% | 28% | 0% | 13% | 46% |  |
| Cn1cc(-c2ccc3c(c2)CCN3C(=O)Cc2cccc(F)c2)c2c(N)ncnc21 [GSK2603358] | 13% | 0% | 48% | 59% | 0% | 0% | 4% | 22% | 31% | 98.2% | 0% | 55% | 0% | 0% | 52% | 19% |  |
| Fc1ccc(-c2ncn(C3CCNCC3)c2-c2ccnc(Oc3ccc(-c4ccccc4)cc3)n2)cc1 [SB-245391] | 42% | 0% | 32% | 0% | 90.8% | 85% | 86% | 0% | 18% | 47% | 17% | 24% |  | 60% | 0% | 26% | 96% |
| O=C(NC1CCN(c2ccnc(Nc3ccc(F)cc3)n2)C1)c1cc2ccccc2s1 (stereo not drawn) [GSK1379716] | 20% | 22% | 33% | 46% | 0% | 20% | 29% | 20% | 19% | 14% | 20% | 0% | 7% | 0% | 45% | 67% |  |
| c1ccc(-c2cnc3nccnn23)cc1 [AH20685] | 0% | 2% | 1% | 0% | 6% | 0% | 0% | 0% | 0% | 0% | 0% | 0% | 0% | 0% | 20% | 0% |  |
| Cc1ccc(C(=O)N2CC[C@@H](O)C2)cc1-n1c(C)cc(OCc2ccc(F)cc2F)c(Br)c1=O | 0% | 0% | 0% | 0% | 0% | 0% | 0% | 20% | 0% | 0% | 0% | 0% | 100% | 95.4% | 7% | 5% |  |
| CN1CCN(CCCNc2nccc(-c3c(-c4ccc(F)cc4)nn4cc(C(F)(F)F)ccc34)n2)CC1 [GW621581] | 3% | 13% | 0% | 0% | 0% | 8% | 0% | 1% | 0% | 9% | 17% | 0% | 99.8% | 39% | 12% | 18% |  |
| C[C@@H](Oc1cc(-n2cnc3cc(-c4ccnc(NCCS(C)(=O)=O)c4)ccc32)sc1C(N)=O)c1ccccc1Cl [GSK907232] | 37% | 80% | 88% | 37% | 6% | 0% | 32% | 47% | 14% | 96.7% | 27% | 0% | 0% | 14% | 29% | 0% |  |
| CCc1ccc(-c2ccc3c(c2)-c2c(cnn2C)S(=O)(=O)N3C)cc1 | 0% | 5% | 0% | 0% | 1% | 0% | 0% | 0% | 7% | 7% | 3% | 0% | 9% | 4% | 23% | 14% |  |
